Results on 13 molecules are retold here after PubChem BioAssay.

SMILES strings stand for the structures. Calls of active or inactive are those of the source. Unless noted, how the calls were made is not given here.

Assay [1] is described as follows: HepG2 liver cancer cell viability effects, profiling panel, resazurin fluorescence, 24 h, PK04 Diversity Set (AID 1172). Further: test concentration not given here. Particulars: higher = more signal. (Resazurin is reduced to fluorescent resorufin, in cell work by metabolically active cells.)
The nature of assay [2]: basal S. cerevisiae growth modulation, no modifier, primary screen, OD600, strain BY4716, 24 h, basal condition (AID 1173). To be noted: OD600, 24 h, higher = more signal, called active from +8 up or from −8 down.
Assay [3] can be described thus: MM1S myeloma cell viability, profiling panel, resazurin fluorescence, basal, 24 h, PK04 Diversity Set (AID 1174).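 Further: MM1S multiple myeloma cell line; test concentration not given here.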 Particulars: higher = more signal, called active from +8 up or from −8 down.
For assay [4], the target named is Dihydroorotate dehydrogenase (quinone), mitochondrial (Plasmodium falciparum (isolate 3D7)) (UniProt Q08210). As to the kind of experiment: PfDHODH enzyme inhibitors, primary screen, biochemical, C-terminal His tag, absorbance 600 nm (AID 1175).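 Further: recombinant parasite enzyme with a five histidine tag at its C terminus; test concentration not given here.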 To be noted: DCIP absorbance 600 nm, higher = more signal, called active from +8 up or from −8 down.
Assay [5] in a line: P. aeruginosa biofilm formation inhibitors, primary screen, strain PAO1, LB-PBS medium, absorbance 600 nm (AID 1176). Further: test concentration not given here. Particulars: P. aeruginosa PAO1 growth/biofilm, A600, 12 h; higher = more signal.
A short description of assay [6]: S. cerevisiae RM11-1a growth modifiers, primary screen, strain RM11-1a, OD600, basal, 24 h (AID 1177).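 Further: cultures grown under basal conditions with no added stressor; test concentration not given here.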 Particulars: OD600, 24 h, higher = more signal, called active from +8 up or from −8 down.
Assay [7] in a line: E. coli acrAB mutant growth effects, primary screen, E. coli filamentation inducers, strain DRC39, OD650, 24 h (AID 1178).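 Further: growth measured as culture turbidity by optical density at 650 nm; test concentration not given here.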 Particulars: higher = more signal, called active from +8 up or from −8 down.
The nature of assay [8]: E. coli acrAB mutant growth effects, primary screen, E. coli filamentation inducers, strain DRC39, OD650, 48 h (AID 1179).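 Further: screen aims at cell division blockers that make cells filament.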 Particulars: E. coli DRC39 delta-acrAB growth, higher = more signal, called active from +8 up or from −8 down.
A short description of assay [9]: RPMI8226 myeloma cell viability, profiling panel, resazurin fluorescence, basal, 24 h, PK04 Diversity Set (AID 1180).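 Further: RPMI8826 multiple myeloma cell line at 5000 cells per well; test concentration not given here.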 Particulars: higher = more signal.
Assay [10] concerns the target E3 ubiquitin-protein ligase XIAP (Homo sapiens) (UniProt P98170). As to the kind of experiment: XIAP binders, primary screen, biophysical, small-molecule microarray, fluorescence 635 nm (AID 1181).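 Further: score merges 667 nm emission and signal to noise over triplicate slides.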 Particulars: small-molecule microarray binding, higher = more signal.

Chain of Dihydroorotate dehydrogenase (quinone), mitochondrial (Plasmodium falciparum (isolate 3D7)) (Q08210 whole entry, looked up): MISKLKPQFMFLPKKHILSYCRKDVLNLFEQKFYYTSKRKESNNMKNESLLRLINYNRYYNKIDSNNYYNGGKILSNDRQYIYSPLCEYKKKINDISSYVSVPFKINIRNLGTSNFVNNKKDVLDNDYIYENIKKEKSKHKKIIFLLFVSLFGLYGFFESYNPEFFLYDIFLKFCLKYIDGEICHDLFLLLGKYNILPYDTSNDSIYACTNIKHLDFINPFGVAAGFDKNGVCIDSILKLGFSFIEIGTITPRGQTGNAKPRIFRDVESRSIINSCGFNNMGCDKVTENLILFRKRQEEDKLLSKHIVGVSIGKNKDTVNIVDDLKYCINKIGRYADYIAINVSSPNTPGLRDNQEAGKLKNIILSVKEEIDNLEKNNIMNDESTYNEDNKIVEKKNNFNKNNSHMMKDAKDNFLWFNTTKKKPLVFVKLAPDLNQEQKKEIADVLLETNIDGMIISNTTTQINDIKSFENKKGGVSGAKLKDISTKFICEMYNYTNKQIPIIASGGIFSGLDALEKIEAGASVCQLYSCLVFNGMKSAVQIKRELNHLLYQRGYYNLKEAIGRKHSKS
Chain of E3 ubiquitin-protein ligase XIAP (Homo sapiens) (P98170 whole entry, looked up): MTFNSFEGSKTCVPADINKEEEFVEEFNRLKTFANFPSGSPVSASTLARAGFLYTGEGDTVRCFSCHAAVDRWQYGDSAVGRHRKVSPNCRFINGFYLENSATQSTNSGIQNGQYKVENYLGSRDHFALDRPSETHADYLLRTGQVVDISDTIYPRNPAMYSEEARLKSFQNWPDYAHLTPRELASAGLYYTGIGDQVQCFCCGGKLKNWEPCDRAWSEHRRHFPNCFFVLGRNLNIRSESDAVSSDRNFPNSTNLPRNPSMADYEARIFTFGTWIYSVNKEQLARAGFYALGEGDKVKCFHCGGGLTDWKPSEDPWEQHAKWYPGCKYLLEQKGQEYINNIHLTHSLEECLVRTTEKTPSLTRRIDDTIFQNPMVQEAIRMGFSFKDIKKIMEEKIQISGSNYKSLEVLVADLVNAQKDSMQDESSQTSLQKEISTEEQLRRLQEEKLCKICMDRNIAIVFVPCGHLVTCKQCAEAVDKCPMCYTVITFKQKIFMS

Consider `CCOC(=O)C[C@H]1[C@H](OC(=O)c2ccc(C(=O)c3ccccc3)cc2)[C@@H](NC(=O)Cc2ccc(OC)cc2)c2cc(OCCCO)ccc2N1C(=O)c1ccc2ccccc2n1`, for which the z-score was -0.0666 in assay [1]; -0.337 (inactive) in [2]; -0.0911 (inactive) in assay [3]; 0.207 (inactive) in assay [5]; 0.11 (inactive) in [6]; -0.572 (inactive) in assay [7]. The z-score was -0.335 (inactive) in [8] and 0.273 in [9]. For the same molecule, the results for the composite z-score in assay [4] and in assay [10] were 0.764 (inactive) and 0.0801, respectively.
As to `C=CC[C@]1(C(N)=O)N=C(c2ccc(OCCCO)cc2)O[C@H]1c1ccccc1`, the z-score in [1] is -0.095; in assay [2], -0.496 (inactive); in assay [3], -0.0113 (inactive); in assay [5] it was 0.248 (inactive); in assay [6], -0.412 (inactive); in [7], 0.247 (inactive). Moreover, the z-score is -0.875 (inactive) in assay [8] and -0.52 in [9]. For the same molecule, the figures for the composite z-score in assay [4] and in assay [10] were 0.867 (inactive) and -0.0749, respectively.
On to `C=C(/C(=C/C[C@H](OC(=O)c1ccncc1)c1ccc(OCCO)cc1)c1cc(C(=O)OC)ccc1OC)C(C)C`, for which the z-score in assay [1] is 0.438; in assay [2], -1.44 (inactive); in assay [3], -0.0968 (inactive); in [5] it was -0.681 (inactive); in [6] it was -0.517 (inactive); in assay [7], -0.427 (inactive). The z-score is -0.579 (inactive) in [8] and -0.0979 in assay [9]. The composite z-score in assay [4] was -1.88 (inactive); in assay [10], -0.0095.
For the molecule `CC(C)N1CC=CC23O[C@@H]4C=CCOC(=O)[C@@H]4[C@H]2C(=O)N(CCCCCO)[C@@H]3C1=O` (stereo not given in full), the z-score is 0.413 in [1]; -0.746 (inactive) in assay [2]; 1.27 (inactive) in assay [3]; 0.897 (inactive) in [5]; -1.06 (inactive) in assay [6]; 0.319 (inactive) in assay [7]. Also, the z-score was -0.134 (inactive) in assay [8] and 0.888 in assay [9]. The figures for the composite z-score in [4] and in assay [10] were -1.85 (inactive) and -0.216, respectively.
For `CCCCN1CC=CC23O[C@@H]4/C=C\CCCOC(=O)C4[C@H]2C(=O)N(CCCCCO)[C@@H]3C1=O` (stereo not given in full), the z-score was 0.641 in [1]; -0.287 (inactive) in assay [2]; 0.451 (inactive) in assay [3]; 1.02 (inactive) in assay [5]; -1.06 (inactive) in [6]; 0.0497 (inactive) in assay [7]. Further, the z-score was -0.15 (inactive) in assay [8] and 0.313 in [9]. The composite z-score in assay [4] is -0.757 (inactive); in assay [10], 0.161.
As to `O=C1OCC=C[C@H]2OC34C=CCN(Cn5nnc6ccccc65)C(=O)[C@H]3N(CCCCCO)C(=O)[C@@H]4[C@@H]12` (stereo not given in full), the z-score in assay [1] is 0.0883; in assay [2], 0.21 (inactive); in [3], -0.0233 (inactive); in assay [5] it was 0.193 (inactive); in [6], -0.273 (inactive); in assay [7], -0.293 (inactive). Moreover, the z-score in assay [8] is -0.571 (inactive); in assay [9], -0.0297. The composite z-score in assay [4] was -1.24 (inactive); in assay [10], 0.515.
With `COc1ccc(NC(=O)O[C@H]2[C@H](OC(=O)c3cc4ccccc4[nH]3)[C@@H](OC(=O)c3cc4ccccc4[nH]3)[C@@H](OC)O[C@@H]2CO)cc1`, the z-score is -1.08 in [1]; -0.302 (inactive) in assay [2]; -1.68 (inactive) in assay [3]; 0.305 (inactive) in assay [5]; -0.575 (inactive) in assay [6]; 1.13 (inactive) in [7]. Further, the z-score in assay [8] is 1.53 (inactive); in [9] it was -1.69. The composite z-score in assay [4] was -0.558 (inactive); in assay [10], 0.103.
For the molecule `CC(C)(C)OC(=O)CC[C@]1(C(N)=O)N=C(c2ccc(OCCCO)cc2)O[C@H]1c1ccccc1`, the z-score in assay [1] was -0.49; in assay [2] it was 0.45 (inactive); in assay [3], -0.689 (inactive); in assay [5], 0.55 (inactive); in assay [6], 0.663 (inactive); in assay [7] it was -0.218 (inactive). In addition, the z-score was -0.585 (inactive) in assay [8] and -0.676 in assay [9]. The composite z-score in [4] was -0.0959 (inactive); in assay [10], 0.12.
As for `C=CCN(Cc1ccccc1)C(=O)C(c1cccs1)N(C(=O)/C=C\C(=O)O)c1ccc(CCOCCO)cc1` (stereo not given), the z-score was -0.552 in [1]; 0.25 (inactive) in assay [2]; 0.222 (inactive) in assay [3]; 0.742 (inactive) in assay [5]; -1.18 (inactive) in assay [6]; 0.368 (inactive) in assay [7]. Further, the z-score was 0.651 (inactive) in assay [8] and 0.424 in [9]. Besides, the composite z-score in assay [4] is -1.54 (inactive); in assay [10] it was -0.249.
On to `COCCOC(=O)N1C(=O)[C@@]2(c3cc(C#CC4(O)CCCCCC4)ccc31)[C@H](C(=O)Nc1nc3ccccc3s1)[C@H]1C(=O)O[C@H](c3ccccc3)[C@H](c3ccccc3)N1[C@@H]2c1ccc(OCCO)cc1`, for which the z-score in assay [1] was -0.0451; in [2], 1.16 (inactive); in assay [3] it was -0.584 (inactive); in [5] it was 2.69 (inactive); in assay [6] it was 3 (inactive); in assay [7] it was -0.451 (inactive). For the same molecule, the results for the z-score in assay [8] and in [9] were -0.976 (inactive) and -0.523, respectively. The composite z-score in assay [4] is 0.901 (inactive); in assay [10], 0.0073.
Consider `COCCOC(=O)N1C(=O)[C@@]2(c3ccccc31)[C@H](C(=O)N1CCCCCCC1)[C@H]1C(=O)O[C@H](c3ccccc3)[C@H](c3ccccc3)N1[C@@H]2c1ccc(OCCO)cc1`, for which the z-score is -0.329 in [1]; 1.79 (inactive) in assay [2]; -0.44 (inactive) in assay [3]; 2.29 (inactive) in assay [5]; 2.47 (inactive) in [6]; -0.643 (inactive) in [7]. Moreover, the z-score is -0.623 (inactive) in assay [8] and -0.281 in assay [9]. The composite z-score is 1.15 (inactive) in assay [4] and 2.5 in assay [10].
On to `CCCC=C(CCC)[C@@H](NS(=O)(=O)c1ccc(Cl)cc1)c1ccc(C(=O)OC)cc1`, for which the z-score in assay [1] was 1.16; in assay [2] it was 0.295 (inactive); in assay [3], 0.349 (inactive); in assay [5] it was -0.719 (inactive); in assay [6] it was -0.907 (inactive); in assay [7], 0.198 (inactive). Besides, the figures for the z-score in [8] and in [9] were -1.16 (inactive) and 0.0665, respectively. The composite z-score in assay [4] is -0.336 (inactive); in assay [10] it was -0.122.
With `CN(C)CCCCNC(=O)[C@@H]1C[C@@H]2C(=O)N[C@@H](CCCCN)C(=O)N2[C@@H]1c1ccc(O)cc1`, the z-score in assay [1] was 0.637; in [2] it was 1.43 (inactive); in assay [3], 0.832 (inactive); in assay [5] it was 0.833 (inactive); in assay [6], 2.32 (inactive); in [7] it was 0.499 (inactive). Besides, the results for the z-score in [8] and in assay [9] were 1.1 (inactive) and 0.918, respectively. For the same molecule, the figures for the composite z-score in assay [4] and in [10] were 0.0724 (inactive) and -0.131, respectively.
